About 83,000 compounds went through this panel and 20% of them were active in at least one assay; those are over-represented in the sample as a whole.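 96-well plates, one dose, 48 hours. Percent growth reported; active if below 10.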 Unmarked numbers belong to inactive results. The source made the active and inactive calls.

Some test systems named below: DU-145 prostate; K-562 leukemia; MALME-3M melanoma; MDA-MB-231 breast; RXF 393 renal; SF-268 CNS; SF-295 CNS; SF-539 CNS; UACC-257 melanoma; M14 melanoma; HCT-15 colon; HT29 colon; SNB-75 CNS; SNB-19 CNS; U251 CNS; PC-3 prostate; SK-MEL-5 melanoma; UACC-62 melanoma; LOX IMVI melanoma; SK-MEL-28 melanoma.
What all share (test): NCI-60 one-dose screen, 48 h (100 = growth as untreated, 0 = no growth, -100 = all killed)
What all share (settings): 10 µM unless noted

For `O=c1c2c3c(sc2n2c(-c4cc(-c5ccccc5)no4)nnc2n1Cc1ccccc1)CCCC3`, the growth in the assay on DU-145 prostate was 88.5%; with K-562 leukemia, 64.9%; in the assay on MALME-3M melanoma it was 122%; with MDA-MB-231 breast, 80.5%; with RXF 393 renal, 77.8%; with SF-268 CNS, 93.5%. For the same compound, the growth is 83.4% with SF-295 CNS; 114% in the assay on SF-539 CNS; 110% with UACC-257 melanoma; 111% in the assay on M14 melanoma; 96.9% with HCT-15 colon; 108% with HT29 colon. Also, the growth in the assay on SNB-75 CNS was 76.2%; in the assay on SNB-19 CNS, 55.7%; in the assay on U251 CNS, 94.3%; in the assay on PC-3 prostate, 71.8%; with SK-MEL-5 melanoma, 105%; in the assay on UACC-62 melanoma it was 80.7%. Also, the results for the growth in the assay on LOX IMVI melanoma and in the assay on SK-MEL-28 melanoma were 81% and 127%, respectively.
On to `O=C(Cc1ccc(NC(=O)c2cccc(Cl)c2)cc1)NCc1ccccc1`, for which the growth in the assay on DU-145 prostate is 86.1%; in the assay with K-562 leukemia it was 13.9%; with MALME-3M melanoma, 61.3%; in the assay on MDA-MB-231 breast it was 60.8%; in the assay on RXF 393 renal, 65%; with SF-268 CNS, 61.7%. For the same compound, the growth in the assay with SF-295 CNS was 41.3%; in the assay on SF-539 CNS, 36.7%; in the assay on UACC-257 melanoma it was 69.1%; in the assay with M14 melanoma, 18.7%; in the assay with HCT-15 colon, 27.1%; with HT29 colon it was 8.25% (active). Moreover, the growth in the assay with SNB-75 CNS is 29.7%; in the assay on SNB-19 CNS it was 47.5%; with U251 CNS it was 33.3%; with PC-3 prostate, 48.8%; in the assay with SK-MEL-5 melanoma, 7.53% (active); in the assay on UACC-62 melanoma, 37.2%. In addition, the growth in the assay with LOX IMVI melanoma is 39.6%; with SK-MEL-28 melanoma it was 58.9%.
Take `Cc1ccc(C)c(/C=C2\CN(C(=O)OC(C)(C)C)C/C(=C\c3cc(C)ccc3C)C2=O)c1`: the growth with DU-145 prostate is 37.7%; in the assay on K-562 leukemia, 7.09% (active); in the assay on MALME-3M melanoma it was 67.7%; in the assay with MDA-MB-231 breast it was 92.1%; with RXF 393 renal, 91.1%; with SF-268 CNS it was 53.6%. For the same compound, the growth was 55.9% in the assay on SF-295 CNS; 94.9% in the assay with SF-539 CNS; 59.4% with UACC-257 melanoma; 20.1% in the assay on M14 melanoma; 19.4% in the assay with HCT-15 colon; 9.93% (active) with HT29 colon. Further, the growth with SNB-75 CNS is 78.5%; in the assay with SNB-19 CNS, 59.9%; with U251 CNS, 15.9%; with PC-3 prostate, 46.6%; with SK-MEL-5 melanoma, 45%; with UACC-62 melanoma, 37.3%. Also, the growth was 0.926% (active) in the assay with LOX IMVI melanoma and 41.3% with SK-MEL-28 melanoma.
For the compound `O=C(N/N=C\c1cccc([N+](=O)[O-])c1)N/N=C/c1cccc([N+](=O)[O-])c1`, the growth with DU-145 prostate was 116%; in the assay on K-562 leukemia, 99.4%; with MALME-3M melanoma it was 109%; in the assay with MDA-MB-231 breast it was 100%; with RXF 393 renal, 106%; with SF-268 CNS, 102%. In addition, the growth was 106% with SF-295 CNS; 111% in the assay on SF-539 CNS; 97.4% with UACC-257 melanoma; 113% in the assay on M14 melanoma; 109% with HCT-15 colon; 114% in the assay on HT29 colon. Moreover, the growth is 88.8% with SNB-75 CNS; 100% in the assay on SNB-19 CNS; 97.3% in the assay on U251 CNS; 91.5% in the assay with PC-3 prostate; 95.9% with SK-MEL-5 melanoma; 92.5% in the assay on UACC-62 melanoma. Besides, the growth in the assay with LOX IMVI melanoma is 103%; in the assay with SK-MEL-28 melanoma it was 110%.
For the compound `N#C/C(=C\c1ccc([N+](=O)[O-])cc1)n1nnc2cc(F)c(F)cc21`, the growth is 14.6% with DU-145 prostate; 5.08% (active) in the assay on K-562 leukemia; 33.1% in the assay with MALME-3M melanoma; 8.32% (active) in the assay on MDA-MB-231 breast; -64.7% (active) with RXF 393 renal; 31% in the assay on SF-268 CNS. The growth with SF-295 CNS was 98.1%; in the assay with SF-539 CNS, -33.7% (active); with UACC-257 melanoma, 77.4%; with M14 melanoma, 28.4%; in the assay with HCT-15 colon, -7.69% (active); in the assay with HT29 colon, 0.57% (active). Further, the growth in the assay on SNB-75 CNS was 46.3%; in the assay on SNB-19 CNS, 69%; in the assay with U251 CNS, 43.5%; in the assay on PC-3 prostate it was -16% (active); with SK-MEL-5 melanoma, 81.3%; with UACC-62 melanoma, -43.7% (active). In addition, the results for the growth in the assay on LOX IMVI melanoma and in the assay on SK-MEL-28 melanoma were -97.6% (active) and 101%, respectively.
For `COc1ccccc1C(=O)Nc1cccc(NC(=O)c2ccoc2C)c1`, the growth was 53.3% in the assay with DU-145 prostate; 8.76% (active) in the assay on K-562 leukemia; 60.4% in the assay on MALME-3M melanoma; 59.4% in the assay with MDA-MB-231 breast; 50.1% in the assay with RXF 393 renal; 48.2% in the assay with SF-268 CNS. Besides, the growth was 29.8% in the assay on SF-295 CNS; 27.2% with SF-539 CNS; 33.3% in the assay with UACC-257 melanoma; 13.1% in the assay with M14 melanoma; 28.7% in the assay with HCT-15 colon; 6.04% (active) in the assay on HT29 colon. Besides, the growth in the assay with SNB-75 CNS was 19.3%; in the assay with SNB-19 CNS, 30.4%; in the assay on U251 CNS, 21.9%; in the assay on PC-3 prostate, 30.5%; with SK-MEL-5 melanoma it was 20.5%; with UACC-62 melanoma, 29.7%. Besides, the growth in the assay on LOX IMVI melanoma was 37.3%; with SK-MEL-28 melanoma, 60.1%.
For the compound `CC1(C)C(N)=Nc2cc(OCCCN3Cc4ccccc4C3)c(OCC3CC3)cc21`, the growth was 93.8% in the assay with DU-145 prostate; 38.8% with K-562 leukemia; -14% (active) with MALME-3M melanoma; 49.1% with MDA-MB-231 breast; 69.3% in the assay on RXF 393 renal; 80.2% in the assay on SF-268 CNS. The growth is 78.3% in the assay on SF-295 CNS; 70.3% with SF-539 CNS; 1.23% (active) with UACC-257 melanoma; -45.1% (active) in the assay on M14 melanoma; 40% in the assay on HCT-15 colon; 31.6% in the assay on HT29 colon. For the same compound, the growth is 77.3% in the assay with SNB-75 CNS; 85.2% in the assay with SNB-19 CNS; 56.4% in the assay with U251 CNS; 49.6% in the assay on PC-3 prostate; 53.1% in the assay with SK-MEL-5 melanoma; 78% in the assay with UACC-62 melanoma. Further, the growth with LOX IMVI melanoma is 33.7%; in the assay on SK-MEL-28 melanoma, 56.2%.
As to `CN1C(=O)/C(=C2\SC(=Nc3ccccc3)N(Nc3ccccc3)C2=O)c2ccccc21`, the growth in the assay with DU-145 prostate is 109%; in the assay on K-562 leukemia, 99.5%; with MALME-3M melanoma it was 110%; in the assay on MDA-MB-231 breast it was 91.4%; in the assay with RXF 393 renal it was 109%; in the assay on SF-268 CNS it was 95.4%. The growth was 105% in the assay with SF-295 CNS; 94.9% in the assay on SF-539 CNS; 106% with UACC-257 melanoma; 101% with M14 melanoma; 105% in the assay with HCT-15 colon; 119% in the assay with HT29 colon. Further, the growth was 78.9% with SNB-75 CNS; 95.9% with SNB-19 CNS; 100% in the assay with U251 CNS; 86.6% in the assay with PC-3 prostate; 99.3% with SK-MEL-5 melanoma; 81.3% with UACC-62 melanoma. The growth in the assay with LOX IMVI melanoma is 93.5%; with SK-MEL-28 melanoma, 105%.
